Experimental data reported in PubChem BioAssay AID1259422 (The Scripps Research Institute Molecular Screening Center, 2018).
Where “and” joins values, the source holds several entries; their conditions need not be identical. Equal values may be shown once. About 9,300 (1.5%) of roughly 640,000 compounds were called active. No stated cut-off is given here; in the data, active means inhibition above about 32%; inactive means the rest. What follows is part of a selection rich in actives, with near analogues and random picks from the rest.

Experiment: TEAD-YAP interaction inhibition, primary screen, TEAD-YAP interaction inhibitor project, luminescence, HEK-TIYL cells (AID 1259422);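 further: 0% = median of test compound wells and 100% = reference inhibitor wells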
Details: TEAD-Gal4/YAP UAS-luciferase luminescence, at 9.12 µM, hits give high values

**Q.** Which inhibition does the source give for Cc1ccc2sc(-c3ccc(NC(=O)C(C)C)cc3)nc2c1 here?
**A.** -16.9% (inactive)

**Q.** For Cc1ncn(-c2ccc(Nc3nccc(-c4cc(C#N)cc(NC5CCN(C)CC5)c4)n3)cc2)n1, which inhibition is on record?
**A.** 16.9% (inactive)

**Q.** With CCN(C(=O)COc1ccc(Cl)cc1)c1nnc(-c2cccnc2)s1 as the molecule, how does the inhibition read?
**A.** -11.5% (inactive)

**Q.** For CCc1ccccc1NC(=O)Cc1ccc([N+](=O)[O-])cc1, which inhibition is on record?
**A.** 2.99% (inactive)

**Q.** With CC(=O)c1cccc(-c2ccc(C(=O)NCCN3CCOCC3)s2)c1 as the molecule, how does the inhibition read?
**A.** -17.5% (inactive)

**Q.** For O=c1c2nccnc2[nH]c(=S)n1CCc1ccccc1, which inhibition is on record?
**A.** 32.2% (active)

**Q.** With CCOc1ccc(Br)cc1S(=O)(=O)Nc1ccccc1C(=O)O as the molecule, how does the inhibition read?
**A.** 3.25% (inactive)

**Q.** With O=C(c1cc(N2CCOCC2)nc2ccccc12)N1CCN(c2cccc(Cl)c2)CC1 as the molecule, how does the inhibition read?
**A.** -4.93% (inactive)

**Q.** With O=C(Cc1ccc([N+](=O)[O-])cc1)Nc1ccccc1Cl as the molecule, how does the inhibition read?
**A.** -21.8% (inactive)

**Q.** Which inhibition does the source give for Cc1ccc(C(=O)COC(=O)c2ccc(-n3cnnn3)cc2)cc1 here?
**A.** 11.7% (inactive)

**Q.** For c1cnc(Nc2nc(Nc3ccc(N4CCOCC4)cc3)c3ncn(-c4ccsc4)c3n2)nc1, which inhibition is on record?
**A.** 51.1% (active)

**Q.** Which inhibition does the source give for CCOC(=O)c1cc([N+](=O)[O-])sc1NC(=O)c1cc(Cl)sc1Cl here?
**A.** 1.62% (inactive)

**Q.** Which inhibition does the source give for Cc1nnc(NC(=O)CSc2nc(C(C)C)ccc2C#N)s1 here?
**A.** 62.8% (active)

**Q.** Which inhibition does the source give for COc1ccc(N=C2SC(C(=O)Nc3ccc(C)cc3C)CC(=O)N2CCc2ccc(OC)c(OC)c2)cc1 (centres undefined) here?
**A.** 9.84% (inactive)

**Q.** For Nc1nc(NCCCN2CCCC2=O)cc(Nc2ccccc2)n1, which inhibition is on record?
**A.** -3.84% (inactive) and 0.61% (inactive)

**Q.** Which inhibition does the source give for CC(C)(C)c1ccc(OCC(=O)Nc2ccccc2[N+](=O)[O-])cc1 here?
**A.** 2.77% (inactive)

**Q.** For COc1ccc(OCC(=O)Nc2nc3ccc(C)cc3s2)cc1, which inhibition is on record?
**A.** -5.48% (inactive)

**Q.** Which inhibition does the source give for O=C(Oc1cc(-c2ccc(Cl)cc2)c2oc(=O)sc2c1)c1ccccc1 here?
**A.** -3.66% (inactive)

**Q.** With CCOC(=O)N1CCN(C(=O)c2cc3cc4ccc(OC)cc4nc3o2)CC1 as the molecule, how does the inhibition read?
**A.** -1.56% (inactive)

**Q.** For O=C(Oc1cccc(NC(=O)c2ccccc2Cl)c1)c1ccc(Br)c(S(=O)(=O)N2CCCCC2)c1, which inhibition is on record?
**A.** 41.8% (active)

**Q.** Which inhibition does the source give for CN(c1ccc2nc3ccccc3c(=O)n2n1)C1CCCCC1 here?
**A.** 89.7% (active)

**Q.** Which inhibition does the source give for CCCN1CC=C2C(C1)C(c1cccc(C(F)(F)F)c1)C(C#N)=C(N)C2(C#N)C#N (centres undefined) here?
**A.** -14.9% (inactive)

**Q.** Which inhibition does the source give for COc1ccc2[nH]cc(CCNC(=O)C3CCN(c4nc5ccccc5n4C)CC3)c2c1 here?
**A.** 34.1% (active)

**Q.** Which inhibition does the source give for COc1ccc(-c2noc(CCC(=O)N(C)C)n2)cc1 here?
**A.** -26.2% (inactive)

**Q.** Which inhibition does the source give for O=C(OC1CCS(=O)(=O)C1)c1ccccc1 (centres undefined) here?
**A.** -9.29% (inactive)

**Q.** Which inhibition does the source give for COC1CCN(c2ncn(-c3ccc(Nc4nccc(-c5cncc(N6CCOCC6)c5)n4)cc3)n2)CC1 here?
**A.** 51.5% (active)

**Q.** For CCCN1C(=O)c2ccccc2NC1c1ccc(OC)c(COc2ccc(Cl)cc2)c1 (centres undefined), which inhibition is on record?
**A.** 1.41% (inactive)

**Q.** With Cc1ccc(-c2cc(C(=O)Nc3ccc(Br)cc3Br)c3ccccc3n2)o1 as the molecule, how does the inhibition read?
**A.** -7.27% (inactive)

**Q.** With O=C(Nc1nc2c(s1)CN(Cc1ccccc1)CC2)c1cc(Cl)ccc1Cl as the molecule, how does the inhibition read?
**A.** -2.92% (inactive)

**Q.** For FC(F)(F)c1ccc(Cn2cnc3c(NCc4cccc(C(F)(F)F)c4)nc(Nc4ccc(N5CCOCC5)cc4)nc32)cc1, which inhibition is on record?
**A.** 2.31% (inactive)

**Q.** For CCC(C)NC(=O)C(C(F)(F)F)(C(F)(F)F)C(F)(F)F (centres undefined), which inhibition is on record?
**A.** 4.25% (inactive)

**Q.** Which inhibition does the source give for Cn1nccc1C(=O)NC1CCCc2c1cnn2-c1ccc(F)cc1F (centres undefined) here?
**A.** 55.8% (active)

**Q.** For COc1cccc(-c2nc3ccccc3c(=O)n2NC(=O)c2cccc(C)c2)c1, which inhibition is on record?
**A.** 5.37% (inactive)

**Q.** For O=C1NC2(CCN(C(=O)c3cccc4cccnc34)CC2)Nc2ccc(Cl)cc21, which inhibition is on record?
**A.** 77.2% (active)

**Q.** With COc1ccc(/C(C)=N/Nc2nc3ccccc3[nH]2)cc1 as the molecule, how does the inhibition read?
**A.** -5.09% (inactive)

**Q.** For COC(=O)NCC(C)OC(=O)Nc1ccc(C)cc1 (centres undefined), which inhibition is on record?
**A.** -12.2% (inactive)

**Q.** For CC(C)(C)NCCOc1ccccc1F, which inhibition is on record?
**A.** 14.1% (inactive)

**Q.** With Cc1ccc2c(c1)CN(CCC(=O)NCC(C)(C)CO)CC(C)O2 (centres undefined) as the molecule, how does the inhibition read?
**A.** 5.33% (inactive)

**Q.** Which inhibition does the source give for COc1cccc(-n2c(SCC(=O)Nc3cccc(O)c3)nnc2-c2ccncc2)c1 here?
**A.** 1.48% (inactive)

**Q.** With COc1cc(C2C(C#N)=C(N)Oc3n[nH]c(-c4cc(OC)c(OC)c(OC)c4)c32)ccc1OC(=O)N1CCOCC1 (centres undefined) as the molecule, how does the inhibition read?
**A.** 12.5% (inactive)

**Q.** Which inhibition does the source give for CN1CCN(c2ccc(-c3cc(NCCOc4ccccc4)nc(N)n3)cc2)CC1 here?
**A.** 23.1% (inactive)

**Q.** For CCC/C=N/NC(=O)c1ccc(C)cc1C, which inhibition is on record?
**A.** -15.2% (inactive)

**Q.** With N#Cc1ccccc1S(=O)(=O)Nc1ccc(Cl)cc1 as the molecule, how does the inhibition read?
**A.** 7.64% (inactive)

**Q.** For Cc1ccc(S(=O)(=O)N(CC(=O)N2CCCC2)c2ccc(Cl)cc2C)cc1, which inhibition is on record?
**A.** 2.4% (inactive)

**Q.** Which inhibition does the source give for N#Cc1c(NC(=O)c2cc([N+](=O)[O-])ccc2Cl)sc2c1CCC2 here?
**A.** 32.6% (active)

**Q.** With COc1cccc(C=Nc2ccc(N)c(Cl)c2)c1O as the molecule, how does the inhibition read?
**A.** 6.6% (inactive)

**Q.** For COC(=O)C(C)n1cnc2sc(-c3ccccc3)cc2c1=O (centres undefined), which inhibition is on record?
**A.** -25.2% (inactive)

**Q.** For CCc1ccc(NC(=O)C2CCN(S(=O)(=O)c3ccc4c(c3)CCC(=O)N4)CC2)cc1, which inhibition is on record?
**A.** -10.1% (inactive)

**Q.** With COC(=O)c1ccccc1NC(=O)C(=O)Nc1ccccc1C(=O)OC as the molecule, how does the inhibition read?
**A.** -3.84% (inactive)

**Q.** Which inhibition does the source give for O=C(CSc1nc2ccc(Br)cc2c2nc3ccccc3n12)NCc1ccccc1 here?
**A.** 0.74% (inactive)

**Q.** Which inhibition does the source give for CC(C)N1CCC(N2CCN(Cc3nc(-c4ccccc4)cs3)CC2CCO)CC1 (centres undefined) here?
**A.** -5.11% (inactive)

**Q.** For c1cc(-c2ccc(OC3CCNCC3)cc2)cs1, which inhibition is on record?
**A.** -27.5% (inactive)

**Q.** For CCOc1ccccc1CN1CCOc2ccc(C(O)c3cccnc3)cc2C1 (centres undefined), which inhibition is on record?
**A.** 5.37% (inactive)

**Q.** For CCc1ccccc1NC(=O)c1cc2ccccc2oc1=O, which inhibition is on record?
**A.** -2.07% (inactive)

**Q.** Which inhibition does the source give for O=C1OCC2=C1C(c1ccc([N+](=O)[O-])cc1)c1cc3c(cc1N2)OCO3 (centres undefined) here?
**A.** 51.2% (active)

**Q.** With COC(=O)C1=C(C)NC2=C(C(=O)CC(c3cccs3)C2)C1c1cccc(OCc2ccccc2)c1 (centres undefined) as the molecule, how does the inhibition read?
**A.** 15.8% (inactive)

**Q.** Which inhibition does the source give for COc1ccccc1N=c1scc(-c2ccccc2)n1CCO here?
**A.** 1.29% (inactive)

**Q.** For CC(C)n1c(Nc2ccc(N3CCOCC3)cc2)nc2c(NCCc3ccc(O)cc3)ncnc21, which inhibition is on record?
**A.** 12.6% (inactive)

**Q.** Which inhibition does the source give for COc1cc(C(=O)NC(c2ccccc2Cl)c2cc([N+](=O)[O-])c3cccnc3c2O)cc(OC)c1OC (centres undefined) here?
**A.** -0.41% (inactive)
